From PubChem BioAssay (EPA / NIEHS)
Records with an inconclusive call do not appear. The source made the active and inactive calls. Rule for the calls, unless noted: active = hit-call score of the fitted dose curve at least 0.9, where 1 is the maximum; inconclusive = response in the unintended direction; inactive = score below 0.9.

Tests used:
[1] = ATG_M_19_CIS: Attagene CIS-FACTORIAL HepG2 Assay for M19 Transcription Factor (Internal Marker) (AID 2282939; active = hit-call score of the fitted dose curve at least 0.9, where 1 is the maximum; inactive = score below 0.9); details: HepG2 Attagene CIS-FACTORIAL M19 internal marker reporter; actives raise or lower the signal
Procedure, shortened: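 Signals come from fluorescence of labelled reporter-specific PCR fragments resolved by capillary electrophoresis, following 24 h treatment of HepG2 cells transfected with cis-promoter reporter units; activity was fitted in both directions relative to DMSO.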

[2] = ATG_FoxO_CIS: Attagene CIS-FACTORIAL HepG2 Assay for human Forkhead box O (FoxO) (AID 2282943; active = hit-call score of the fitted dose curve at least 0.9, where 1 is the maximum; inactive = score below 0.9); details: HepG2 Attagene cis-reporter, FoxO element, mRNA; actives raise or lower the signal
Procedure, shortened: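 HepG2 cells transiently transfected with cis-element-driven reporter units report endogenous FoxO activity. After 24 h chemical exposure, reporter mRNA quantified by RT-PCR, fluorescent labeling, HpaI digestion and capillary electrophoresis; bidirectional fit versus DMSO.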

[3] = ATG_PBREM_CIS: Attagene CIS-FACTORIAL HepG2 Assay for human Phenobarbital-responsive Enhancer Module (PBREM) (AID 2282955; active = hit-call score of the fitted dose curve at least 0.9, where 1 is the maximum; inactive = score below 0.9); details: HepG2 PBREM cis-reporter, Attagene multiplexed transcription; actives raise or lower the signal
Procedure, shortened: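 HepG2 cells transiently transfected with multiple cis-regulated reporter units measure endogenous transcription factor activity; 24 h compound exposure. Reporter mRNA quantified by RT-PCR, fluorescent labelling, HpaI digestion and capillary electrophoresis; bidirectional fit versus DMSO.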

[4] = biological target: Hepatocyte nuclear factor 4-alpha (Homo sapiens) (UniProt P41235); assay: ATG_HNF4a_TRANS: Attagene TRANS-FACTORIAL HepG2 Assay for human Hepatocyte Nuclear Factor 4 alpha (HNF4a) (AID 2282982); details: HepG2 HNF4a transactivation reporter, mRNA readout
Procedure, shortened: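 Transient MRTU transfection of HepG2, 24 h dosing. Readout: reporter mRNA via RT-PCR + capillary electrophoresis, fluorescence; activity fit upward relative to DMSO control.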

[5] = ATG_M_06_TRANS: Attagene TRANS-FACTORIAL HepG2 Assay for M06 Transcription Factor (Internal Marker) (AID 2282983); details: HepG2 Attagene TRANS M06 internal marker reporter;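 note: reporter transcript level by RT-PCR then capillary electrophoresis fluorescence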
Procedure, shortened: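 Human liver HepG2 cells bearing transiently transfected chimeric NR-GAL4 reporter units were treated with chemicals for 24 h. Total RNA was reverse-transcribed, reporter sequences amplified and labelled, then quantified by capillary electrophoresis. Activity was fitted upward relative to DMSO.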

[6] = biological target: human Peroxisome Proliferator-activated Receptor alpha (PPARa), PPARA (gene 5465) (UniProt Q07869); assay: ATG_PPARa_TRANS: Attagene TRANS-FACTORIAL HepG2 Assay for human Peroxisome Proliferator-activated Receptor alpha (PPARa) (AID 2283001)
Procedure, shortened: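 Transient HepG2 transfection, GAL4-UAS reporters, NR-Gal4 chimeras; 24 h compound exposure. Readout: reporter transcripts by RT-PCR, 6-FAM primer extension, HpaI digest, capillary electrophoresis. Positive direction vs DMSO baseline.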

[7] = biological target: Peroxisome proliferator-activated receptor gamma (Homo sapiens) (UniProt P37231); assay: ATG_PPARg_TRANS: Attagene TRANS-FACTORIAL HepG2 Assay for human Peroxisome Proliferator-activated Receptor-gamma (PPARg) (AID 2283007)
Procedure, shortened: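 HepG2 cells are transiently transfected with GAL4-UAS reporter units driven by chimeric NR-Gal4 fusions and dosed for 24 h. Reporter mRNA is quantified by RT-PCR, 6-FAM labelling, HpaI digestion and capillary electrophoresis. Induction is scored against DMSO.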

[8] = biological target: Nuclear receptor subfamily 1 group I member 2 (Homo sapiens) (UniProt O75469); assay: ATG_PXR_TRANS: Attagene TRANS-FACTORIAL HepG2 Assay for human Pregnane X Receptor (PXR) (AID 2283008)
Procedure, shortened: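 HepG2 transfected (FuGene 6) with GAL4-UAS reporter units + PXR-Gal4 chimera; dosed 24 h. Total RNA → oligo(dT) RT → PCR → 6-FAM primer extension → HpaI cut → CE. Gain-of-signal vs DMSO.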

[9] = biological target: Cellular tumor antigen p53 (Homo sapiens) (UniProt P04637); assay: TOX21_p53_BLA_p2_ratio: Tox21 HCT-116 p53 Agonism Beta-lactamase Assay, Ratio, Phase 2 (AID 2283592)
Procedure, shortened: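 Cleaved-to-uncleaved substrate ratio (460 vs 530 nm) measured in HCT116 cells with an inducible beta-lactamase reporter linked to p53 activity. Compounds incubated 16 h at 37C before 2 h room-temperature CCF4-AM loading.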

[10] = biological target: Cellular tumor antigen p53 (Homo sapiens) (UniProt P04637); assay: TOX21_p53_BLA_p3_ratio: Tox21 HCT-116 p53 Agonism Beta-lactamase Assay, Ratio, Phase 3 (AID 2283596)
Procedure, shortened: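 Cells were seeded at 4000/well, rested 5 h at 37C, then dosed with DMSO compound solutions (217-fold dilution) for 16 h. CCF4-AM substrate was loaded for 2 h at room temperature, and the 460/530 nm emission ratio was fitted for gain of signal versus DMSO.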

[11] = biological target: Cellular tumor antigen p53 (Homo sapiens) (UniProt P04637); assay: TOX21_p53_BLA_p5_ratio: Tox21 HCT-116 p53 Agonism Beta-lactamase Assay, Ratio, Phase 5 (AID 2283599)
Procedure, shortened: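 HCT-116 p53-bla cells (4000/well) plated 5 h, dosed with compound (217-fold DMSO dilution) for 16 h at 37 C; CCF4-AM substrate 2 h at room temperature. Activity is the 460/530 nm emission ratio (405 nm excitation), fitted in gain-of-signal direction versus DMSO.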

[12] = TOX21_p53_BLA_p5_viability: Viability Assessment in the Tox21 HCT-116 p53 Agonism Beta-lactamase Assay, Phase 5 (AID 2283600)
Procedure, shortened: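 Viability is taken from cellular ATP content, measured by luciferase luminescence in the same wells after the beta-lactamase ratio read. Cells are seeded at 4000 per well and exposed to DMSO-dissolved compounds, diluted 217-fold, for 16 h.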

[13] = biological target: Cellular tumor antigen p53 (Homo sapiens) (UniProt P04637); assay: TOX21_p53_BLA_p4_ratio: Tox21 HCT-116 p53 Agonism Beta-lactamase Assay, Ratio, Phase 4 (AID 2283601)
Procedure, shortened: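 HCT-116 p53 beta-lactamase reporter cells (4000/well) preincubated 5 h, then compound (217-fold dilution of DMSO stock) for 16 h at 37C. CCF4-AM substrate added 2 h at room temperature; 460/530 nm emission ratio fitted upward versus DMSO.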

[14] = biological target: Hypoxia-inducible factor 1-alpha (Homo sapiens) (UniProt Q16665); assay: ATG_HIF1a_CIS: Attagene CIS-FACTORIAL HepG2 Assay for human Hypoxia Inducible Factor 1 (HIF1A) (AID 2282951; active = hit-call score of the fitted dose curve at least 0.9, where 1 is the maximum; inactive = score below 0.9); details: HepG2 Attagene cis-factorial HIF1a reporter transcription; actives raise or lower the signal
Procedure, shortened: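 HepG2 cells transiently transfected with multiple cis-regulated reporter transcription units measure endogenous transcription factor activity. After 24 h exposure, reporter mRNA is quantified by RT-PCR with 6-FAM labelling, HpaI digestion and capillary electrophoresis. Bidirectional fitting against DMSO.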

[15] = biological target: Heat shock factor protein 1 (Homo sapiens) (UniProt Q00613); assay: ATG_HSE_CIS: Attagene CIS-FACTORIAL HepG2 Assay for human Heat Shock Transcription Factor 1 (HSE) (AID 2282953; active = hit-call score of the fitted dose curve at least 0.9, where 1 is the maximum; inactive = score below 0.9); details: HepG2 HSE cis-reporter, Attagene RNA transcription; actives raise or lower the signal
Procedure, shortened: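 Endogenous transcription factor activity captured via cis-promoter reporter units transfected into HepG2; treatment lasted 24 h. Fluorescence intensity of reporter fragments analysed with bidirectional curve fitting, DMSO baseline.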

[16] = ATG_NRF2_ARE_CIS: Attagene CIS-FACTORIAL HepG2 Assay for human Nuclear Factor Erythroid 2 Related Factor 2 (NFR2) response to Antioxidant Response Elements (ARE) (AID 2282992; active = hit-call score of the fitted dose curve at least 0.9, where 1 is the maximum; inactive = score below 0.9;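 for AC50: reporter mRNA level measured by RT-PCR and capillary electrophoresis fluorescence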); details: HepG2 Attagene ARE/NRF2 reporter, transcription factor activity; actives raise or lower the signal
Procedure, shortened: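 Endogenous transcription factor activity in human liver HepG2 cells is tracked via a cis-element-driven reporter within a multiplexed set. mRNA induction is read by RT-PCR and capillary electrophoresis after 24 h, with DMSO as baseline.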

[17] = biological target: Retinoic acid receptor RXR-alpha (Homo sapiens) (UniProt P19793); assay: ATG_RXRa_TRANS: Attagene TRANS-FACTORIAL HepG2 Assay for human Retinoid X Receptor alpha (RXRa) (AID 2283012)
Procedure, shortened: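 Read-out: fluorescent reporter-transcript fragments quantified by capillary electrophoresis after RT-PCR. Transiently transfected HepG2 cells carrying GAL4-UAS reporters and NR-GAL4 chimeras were exposed to chemical for 24 h; activity scored as increase over DMSO.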

[18] = biological target: human Thyroid Receptor alpha (THRa1), THRA (gene 7067) (UniProt P10827); assay: ATG_THRa1_TRANS: Attagene TRANS-FACTORIAL HepG2 Assay for human Thyroid Receptor alpha (THRa1) (AID 2283014)
Procedure, shortened: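 First, HepG2 cells receive multiple GAL4-UAS reporter units and the chimeric receptor. They are then dosed for 24 h, after which RNA is reverse-transcribed, amplified, labelled, HpaI-cut and sized by capillary electrophoresis; gain relative to DMSO is scored.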

[19] = ATG_GRE_CIS: Attagene CIS-FACTORIAL HepG2 Assay for human Glucocorticoid Response Elements (GRE) (AID 2282947; active = hit-call score of the fitted dose curve at least 0.9, where 1 is the maximum; inactive = score below 0.9); details: HepG2 GRE cis-reporter, Attagene multiplex mRNA; actives raise or lower the signal
Procedure, shortened: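 Read-out: fluorescent reporter-transcript fragments separated by capillary electrophoresis after RT-PCR. Transiently transfected HepG2 cells carrying cis-element-driven reporter units were dosed for 24 h; gain or loss of signal fitted against DMSO control.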

[20] = ATG_RORE_CIS: Attagene CIS-FACTORIAL HepG2 Assay for human RAR-related Orphan Receptor Element (RORE) (AID 2282959; active = hit-call score of the fitted dose curve at least 0.9, where 1 is the maximum; inactive = score below 0.9); details: HepG2 Attagene cis-factorial RORE reporter, mRNA; actives raise or lower the signal
Procedure, shortened: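 HepG2 cells carrying transiently transfected cis-regulated reporter units; RORE-driven reporter mRNA quantified 24 h post-dosing by RT-PCR, 6-FAM primer extension, HpaI digestion and capillary electrophoresis. Bidirectional fit versus DMSO.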

Measured: AC50

Sequence of human Peroxisome Proliferator-activated Receptor alpha (PPARa), PPARA (gene 5465) (Q07869 whole entry, looked up, the tested form may be a part): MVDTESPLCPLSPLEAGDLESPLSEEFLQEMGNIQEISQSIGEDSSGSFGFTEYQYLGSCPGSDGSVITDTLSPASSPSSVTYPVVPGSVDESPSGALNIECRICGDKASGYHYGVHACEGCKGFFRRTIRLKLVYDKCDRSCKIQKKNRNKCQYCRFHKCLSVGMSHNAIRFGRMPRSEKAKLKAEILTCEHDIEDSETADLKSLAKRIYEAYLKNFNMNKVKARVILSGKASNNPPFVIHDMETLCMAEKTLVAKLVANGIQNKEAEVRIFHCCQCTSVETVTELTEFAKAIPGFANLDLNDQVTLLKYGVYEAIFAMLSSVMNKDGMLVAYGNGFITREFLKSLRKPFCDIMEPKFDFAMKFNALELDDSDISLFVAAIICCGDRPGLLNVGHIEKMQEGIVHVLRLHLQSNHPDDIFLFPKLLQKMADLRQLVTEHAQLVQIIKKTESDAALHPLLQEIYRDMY
Sequence of Nuclear receptor subfamily 1 group I member 2 (Homo sapiens) (O75469 whole entry, looked up, the tested form may be a part): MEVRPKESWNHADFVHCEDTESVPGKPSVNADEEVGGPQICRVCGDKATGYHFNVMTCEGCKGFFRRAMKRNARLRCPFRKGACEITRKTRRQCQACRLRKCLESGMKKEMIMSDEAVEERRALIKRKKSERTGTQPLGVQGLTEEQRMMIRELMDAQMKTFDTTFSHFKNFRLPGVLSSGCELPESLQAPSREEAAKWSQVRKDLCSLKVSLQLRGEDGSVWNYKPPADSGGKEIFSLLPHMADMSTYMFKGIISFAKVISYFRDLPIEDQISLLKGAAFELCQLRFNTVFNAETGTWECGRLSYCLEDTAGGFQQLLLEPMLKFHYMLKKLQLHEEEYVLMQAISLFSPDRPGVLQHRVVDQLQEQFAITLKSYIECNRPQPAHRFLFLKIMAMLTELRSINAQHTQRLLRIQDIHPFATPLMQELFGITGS
Sequence of Hypoxia-inducible factor 1-alpha (Homo sapiens) (Q16665 whole entry, looked up): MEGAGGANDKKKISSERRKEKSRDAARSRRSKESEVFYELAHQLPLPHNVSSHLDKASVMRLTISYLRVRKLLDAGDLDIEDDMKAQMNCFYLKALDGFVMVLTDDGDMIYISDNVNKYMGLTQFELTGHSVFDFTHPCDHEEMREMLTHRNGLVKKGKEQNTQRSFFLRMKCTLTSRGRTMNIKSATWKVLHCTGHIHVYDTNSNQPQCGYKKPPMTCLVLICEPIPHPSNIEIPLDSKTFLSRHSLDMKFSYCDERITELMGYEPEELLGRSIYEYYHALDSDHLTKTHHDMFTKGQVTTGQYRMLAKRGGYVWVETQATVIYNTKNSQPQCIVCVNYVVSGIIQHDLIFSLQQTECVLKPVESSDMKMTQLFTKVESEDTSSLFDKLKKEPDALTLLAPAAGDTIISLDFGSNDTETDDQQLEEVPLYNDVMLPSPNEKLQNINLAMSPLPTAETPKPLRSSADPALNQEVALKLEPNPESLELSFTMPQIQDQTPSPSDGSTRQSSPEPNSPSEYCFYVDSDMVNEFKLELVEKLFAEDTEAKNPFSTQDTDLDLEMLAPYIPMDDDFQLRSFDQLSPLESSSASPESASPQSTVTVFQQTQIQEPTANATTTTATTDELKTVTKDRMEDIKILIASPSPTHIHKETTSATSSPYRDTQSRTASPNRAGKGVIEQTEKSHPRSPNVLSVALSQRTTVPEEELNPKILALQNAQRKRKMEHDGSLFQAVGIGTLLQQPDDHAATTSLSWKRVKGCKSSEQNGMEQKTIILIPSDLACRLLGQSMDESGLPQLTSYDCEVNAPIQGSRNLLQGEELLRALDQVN
Sequence of human Thyroid Receptor alpha (THRa1), THRA (gene 7067) (P10827 whole entry, looked up, the tested form may be a part): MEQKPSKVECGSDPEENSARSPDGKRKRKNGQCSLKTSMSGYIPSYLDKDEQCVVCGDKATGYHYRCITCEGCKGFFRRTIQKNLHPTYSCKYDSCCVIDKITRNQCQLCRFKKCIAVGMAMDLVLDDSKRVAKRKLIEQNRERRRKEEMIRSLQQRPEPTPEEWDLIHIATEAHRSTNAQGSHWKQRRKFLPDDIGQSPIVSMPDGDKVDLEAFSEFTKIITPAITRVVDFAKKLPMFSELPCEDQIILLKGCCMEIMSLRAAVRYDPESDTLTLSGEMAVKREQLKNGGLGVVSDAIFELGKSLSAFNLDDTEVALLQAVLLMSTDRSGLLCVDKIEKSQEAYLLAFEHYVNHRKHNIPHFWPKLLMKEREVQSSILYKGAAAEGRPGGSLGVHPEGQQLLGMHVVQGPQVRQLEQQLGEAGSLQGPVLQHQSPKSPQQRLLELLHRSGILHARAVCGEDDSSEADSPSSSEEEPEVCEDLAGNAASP
Sequence of Peroxisome proliferator-activated receptor gamma (Homo sapiens) (P37231 whole entry, looked up, the tested form may be a part): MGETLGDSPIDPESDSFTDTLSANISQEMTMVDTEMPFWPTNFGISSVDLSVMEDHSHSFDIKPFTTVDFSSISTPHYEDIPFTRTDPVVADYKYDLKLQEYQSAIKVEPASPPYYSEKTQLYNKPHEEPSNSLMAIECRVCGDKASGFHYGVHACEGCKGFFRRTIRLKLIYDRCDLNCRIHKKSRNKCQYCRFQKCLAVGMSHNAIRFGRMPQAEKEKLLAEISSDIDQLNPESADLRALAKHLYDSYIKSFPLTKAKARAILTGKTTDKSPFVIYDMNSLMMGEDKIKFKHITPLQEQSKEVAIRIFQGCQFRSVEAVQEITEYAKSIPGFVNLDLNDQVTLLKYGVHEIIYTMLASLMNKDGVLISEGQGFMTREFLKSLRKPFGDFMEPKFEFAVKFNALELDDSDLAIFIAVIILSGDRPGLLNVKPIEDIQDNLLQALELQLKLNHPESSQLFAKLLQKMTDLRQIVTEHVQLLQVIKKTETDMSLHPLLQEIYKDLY
Sequence of Cellular tumor antigen p53 (Homo sapiens) (P04637 whole entry, looked up): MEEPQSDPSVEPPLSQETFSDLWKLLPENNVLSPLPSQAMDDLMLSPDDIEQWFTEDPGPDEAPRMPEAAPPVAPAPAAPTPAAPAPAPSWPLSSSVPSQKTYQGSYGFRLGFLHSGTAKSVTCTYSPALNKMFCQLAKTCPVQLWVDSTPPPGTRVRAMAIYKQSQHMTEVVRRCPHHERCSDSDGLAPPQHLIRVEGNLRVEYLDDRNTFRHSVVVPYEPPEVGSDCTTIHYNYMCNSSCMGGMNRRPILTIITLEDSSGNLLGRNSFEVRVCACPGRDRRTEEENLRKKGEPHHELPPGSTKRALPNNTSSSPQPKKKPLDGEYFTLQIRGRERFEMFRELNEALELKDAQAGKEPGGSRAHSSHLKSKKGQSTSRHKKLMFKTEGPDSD
Sequence of Heat shock factor protein 1 (Homo sapiens) (Q00613 whole entry, looked up, the tested form may be a part): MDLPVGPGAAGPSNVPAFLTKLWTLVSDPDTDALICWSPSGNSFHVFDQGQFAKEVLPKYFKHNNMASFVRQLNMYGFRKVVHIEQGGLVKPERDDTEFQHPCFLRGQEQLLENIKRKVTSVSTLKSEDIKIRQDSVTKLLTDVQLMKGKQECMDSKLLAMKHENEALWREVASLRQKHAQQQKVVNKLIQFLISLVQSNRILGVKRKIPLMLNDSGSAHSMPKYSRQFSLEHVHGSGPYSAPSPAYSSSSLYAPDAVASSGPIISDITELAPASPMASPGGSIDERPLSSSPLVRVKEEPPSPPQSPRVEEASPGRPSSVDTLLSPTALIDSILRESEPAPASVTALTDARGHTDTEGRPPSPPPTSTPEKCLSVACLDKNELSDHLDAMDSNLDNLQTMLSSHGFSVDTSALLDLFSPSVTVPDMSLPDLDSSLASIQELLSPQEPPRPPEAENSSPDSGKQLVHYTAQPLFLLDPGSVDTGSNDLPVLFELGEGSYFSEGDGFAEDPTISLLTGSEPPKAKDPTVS
Sequence of Hepatocyte nuclear factor 4-alpha (Homo sapiens) (P41235 whole entry, looked up): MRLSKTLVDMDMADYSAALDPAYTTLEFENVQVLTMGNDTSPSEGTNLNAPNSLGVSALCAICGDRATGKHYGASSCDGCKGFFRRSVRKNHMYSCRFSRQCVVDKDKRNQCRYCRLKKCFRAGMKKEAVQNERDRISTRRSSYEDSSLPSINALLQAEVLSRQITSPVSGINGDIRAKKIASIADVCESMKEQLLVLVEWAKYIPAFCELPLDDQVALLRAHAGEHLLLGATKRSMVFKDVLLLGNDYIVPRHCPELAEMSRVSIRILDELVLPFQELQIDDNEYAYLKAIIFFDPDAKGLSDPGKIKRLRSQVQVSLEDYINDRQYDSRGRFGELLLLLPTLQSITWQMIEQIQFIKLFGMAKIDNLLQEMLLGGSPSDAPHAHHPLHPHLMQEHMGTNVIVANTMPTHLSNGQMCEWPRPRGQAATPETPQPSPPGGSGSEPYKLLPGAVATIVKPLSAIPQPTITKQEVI
Sequence of Retinoic acid receptor RXR-alpha (Homo sapiens) (P19793 whole entry, looked up, the tested form may be a part): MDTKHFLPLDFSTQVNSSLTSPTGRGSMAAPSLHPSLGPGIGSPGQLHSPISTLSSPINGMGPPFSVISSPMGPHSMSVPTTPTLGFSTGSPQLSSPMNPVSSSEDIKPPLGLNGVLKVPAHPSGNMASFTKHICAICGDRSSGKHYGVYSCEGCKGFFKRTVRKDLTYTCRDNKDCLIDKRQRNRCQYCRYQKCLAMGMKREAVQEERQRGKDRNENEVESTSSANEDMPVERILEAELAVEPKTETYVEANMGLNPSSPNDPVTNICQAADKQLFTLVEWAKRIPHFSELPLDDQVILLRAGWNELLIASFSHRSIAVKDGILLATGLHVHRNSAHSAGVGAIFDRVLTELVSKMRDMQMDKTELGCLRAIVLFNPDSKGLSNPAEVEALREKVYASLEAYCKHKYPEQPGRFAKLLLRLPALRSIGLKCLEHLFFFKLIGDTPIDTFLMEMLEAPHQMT

CC(C)(O)C#N
inactive: [1] | [2] | [3] | [4] | [5] | [6] | [7] | [8] | [9] | [10] | [11] | [12] | [13]

O=S(=O)(c1ccccc1)c1ccccc1
active: [8] 10.3 µM
inactive: [1] | [14] | [15] | [3] | [4] | [16] | [7] | [17] | [18] | [9] | [10] | [11] | [12] | [13]

Nc1ccccc1C(=O)OCCc1ccccc1
inactive: [1] | [2] | [19] | [4] | [5] | [6] | [17] | [18] | [9] | [10] | [11] | [12] | [13]
active: [14] 31.9 µM | [3] 21.3 µM | [20] 20.8 µM | [16] 13.1 µM | [7] 24.9 µM | [8] 19.2 µM

CC[N+](=O)[O-]
inactive: [1] | [2] | [19] | [14] | [3] | [20] | [4] | [5] | [16] | [6] | [7] | [8] | [18] | [9] | [10] | [11] | [12] | [13]

S=c1[nH]c2ccccc2[nH]1
inactive: [1] | [19] | [14] | [3] | [20] | [4] | [5] | [16] | [6] | [7] | [8] | [12] | [13]

CCOP(=O)(OCC)Oc1ccc([N+](=O)[O-])cc1
inactive: [1] | [2] | [14] | [15] | [3] | [5] | [16] | [7] | [8] | [17] | [18] | [10] | [11] | [12]

[CH3][Sn]([Cl])([Cl])[Cl]
inactive: [2] | [19] | [14] | [15] | [3] | [20] | [4] | [5] | [7] | [8] | [10] | [11] | [13]

Nc1ccc([N+](=O)[O-])cc1N
active: [16] 7.53 µM
inactive: [1] | [2] | [14] | [15] | [20] | [4] | [5] | [7] | [8] | [17] | [9] | [11] | [12] | [13]
